From PubChem BioAssay (EPA / NIEHS)
The source made the active and inactive calls. Rule for the calls: active = hit-call score of the fitted dose curve at least 0.9, where 1 is the maximum; inactive = score below 0.9.

How the values were obtained:
[1] = molecular target: Transcription factor E2F1 (Homo sapiens) (UniProt Q01094); assay: ATG_E2F_CIS: Attagene CIS-FACTORIAL HepG2 Assay for human E2F Transcription Factor 1 (AID 2282935); settings: HepG2 Attagene cis-reporter, E2F reporter RNA transcripts; actives raise or lower the signal
Chain of Transcription factor E2F1 (Homo sapiens) (Q01094 whole entry, looked up): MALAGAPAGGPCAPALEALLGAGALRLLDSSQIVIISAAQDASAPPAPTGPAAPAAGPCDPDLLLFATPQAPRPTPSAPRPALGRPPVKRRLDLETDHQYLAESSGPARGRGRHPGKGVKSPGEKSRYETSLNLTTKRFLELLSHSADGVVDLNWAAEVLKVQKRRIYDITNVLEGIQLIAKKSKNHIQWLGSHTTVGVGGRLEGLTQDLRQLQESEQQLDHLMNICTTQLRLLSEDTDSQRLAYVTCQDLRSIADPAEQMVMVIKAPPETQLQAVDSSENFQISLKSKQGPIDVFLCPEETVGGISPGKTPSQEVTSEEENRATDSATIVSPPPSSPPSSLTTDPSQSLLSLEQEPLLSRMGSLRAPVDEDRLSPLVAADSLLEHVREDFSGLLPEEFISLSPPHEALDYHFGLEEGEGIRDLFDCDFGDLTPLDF
Summary of the method: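 HepG2 cells transiently transfected with multiplexed cis-element reporter units, dosed for 24 h. Reporter mRNA measured by RT-PCR, 6-FAM primer-extension labeling, HpaI digestion and capillary electrophoresis; bidirectional fit versus DMSO baseline.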

[2] = ATG_E_Box_CIS: Attagene CIS-FACTORIAL HepG2 Assay for human Enhancer Box (E-box) (AID 2282936); settings: HepG2 E-box cis-reporter transcription, actives raise or lower the signal
Summary of the method: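 HepG2 cells transiently transfected with multiplexed cis-element reporter units sensing endogenous transcription factor activity; 24 h compound exposure. Reporter mRNA measured by RT-PCR, 6-FAM primer extension, HpaI digestion and capillary electrophoresis; bidirectional fit versus DMSO.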

[3] = ATG_M_61_CIS: Attagene CIS-FACTORIAL HepG2 Assay for M61 Transcription Factor (Internal Marker) (AID 2282937); settings: HepG2 Attagene CIS-FACTORIAL M61 internal marker reporter; actives raise or lower the signal
Summary of the method: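 Background-control endpoint: HepG2 cells with cis-regulated reporter constructs, 24 h exposure, reporter mRNA detected via fluorescent primer extension and capillary electrophoresis; values from bidirectional fitting with DMSO baseline.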

[4] = ATG_EGR_CIS: Attagene CIS-FACTORIAL HepG2 Assay for human Early Growth Response 1 (EGR1) (AID 2282938); settings: HepG2 Attagene CIS-FACTORIAL EGR reporter mRNA; actives raise or lower the signal
Summary of the method: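 Endpoint derived by bidirectional fitting versus DMSO vehicle. Method: cis-promoter reporter units transfected into HepG2, 24 h dosing, RNA isolation, RT-PCR with 6-FAM primer extension and HpaI digestion, then capillary electrophoresis fluorescence detection.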

[5] = ATG_M_19_CIS: Attagene CIS-FACTORIAL HepG2 Assay for M19 Transcription Factor (Internal Marker) (AID 2282939); settings: HepG2 Attagene CIS-FACTORIAL M19 internal marker reporter; actives raise or lower the signal
Summary of the method: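 Readout: fluorescent reporter-transcript fragments by capillary electrophoresis after RT-PCR. Human HepG2 liver cells carried transfected MRTU constructs reporting endogenous transcription-factor activity; exposure 24 h. Gain or loss of signal fitted relative to DMSO.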

[6] = ATG_Ets_CIS: Attagene CIS-FACTORIAL HepG2 Assay for human Erythroblast Transformation Specific (ETS) (AID 2282941); settings: HepG2 ETS cis-reporter transcription, actives raise or lower the signal
Summary of the method: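 Human HepG2 hepatoma cells were transiently transfected with promoter-driven reporter constructs and treated for 24 hours. Reporter transcripts were quantified by RT-PCR with fluorescent primer extension; bidirectional curve fitting used DMSO as reference.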

[7] = molecular target: Hepatocyte nuclear factor 3-beta (Homo sapiens) (UniProt Q9Y261); assay: ATG_FoxA2_CIS: Attagene CIS-FACTORIAL HepG2 Assay for human Forkhead box A2 (FOXA2) (AID 2282942); settings: HepG2 cis-reporter transcription factor activity, 24 h; actives raise or lower the signal
Chain of Hepatocyte nuclear factor 3-beta (Homo sapiens) (Q9Y261 whole entry, looked up): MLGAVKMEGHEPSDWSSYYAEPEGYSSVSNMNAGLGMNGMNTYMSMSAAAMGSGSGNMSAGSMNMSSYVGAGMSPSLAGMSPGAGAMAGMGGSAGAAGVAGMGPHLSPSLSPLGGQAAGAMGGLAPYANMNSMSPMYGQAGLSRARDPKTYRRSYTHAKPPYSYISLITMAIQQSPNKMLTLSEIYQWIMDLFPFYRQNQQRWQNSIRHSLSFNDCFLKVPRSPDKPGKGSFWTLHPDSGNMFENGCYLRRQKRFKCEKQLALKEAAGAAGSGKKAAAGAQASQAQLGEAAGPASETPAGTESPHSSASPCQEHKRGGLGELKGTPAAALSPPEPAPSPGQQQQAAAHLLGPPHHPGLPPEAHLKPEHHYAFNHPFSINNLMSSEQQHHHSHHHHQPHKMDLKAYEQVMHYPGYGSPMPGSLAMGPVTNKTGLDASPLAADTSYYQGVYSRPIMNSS
Summary of the method: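 Measured: reporter mRNA induction or loss in HepG2 transiently carrying multiple cis-regulated reporter units, 24 h after dosing. Quantified by RT-PCR plus capillary electrophoresis, normalised to DMSO.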

[8] = ATG_FoxO_CIS: Attagene CIS-FACTORIAL HepG2 Assay for human Forkhead box O (FoxO) (AID 2282943); settings: HepG2 Attagene cis-reporter, FoxO element, mRNA; actives raise or lower the signal
Summary of the method: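 HepG2 cells transiently transfected with cis-promoter-driven multiple reporter transcription units; 24 h after chemical dosing, reporter mRNA quantified by RT-PCR, fluorescent primer extension, HpaI digestion and capillary electrophoresis. Bidirectional fitting versus DMSO baseline.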

[9] = ATG_GATA_CIS: Attagene CIS-FACTORIAL HepG2 Assay for human GATA Binding Protein (AID 2282944); settings: HepG2 GATA cis-element reporter, Attagene multiplex mRNA; actives raise or lower the signal
Summary of the method: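 Read-out: fluorescent reporter mRNA fragments resolved by capillary electrophoresis after RT-PCR. Human liver HepG2 cells carried transiently transfected cis-regulated reporter constructs; chemicals incubated 24 h; gain or loss of signal fitted relative to DMSO.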

[10] = ATG_GLI_CIS: Attagene CIS-FACTORIAL HepG2 Assay for human Zinc Finger Protein GLI1 (AID 2282945); settings: HepG2, Attagene cis-factorial reporter mRNA, GLI element; actives raise or lower the signal
Summary of the method: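 HepG2 cells transiently transfected with cis-promoter multiplexed reporter units report endogenous transcription factor activity. After 24 h chemical exposure, reporter mRNA was quantified by RT-PCR, 6-FAM labelling, HpaI digestion and capillary electrophoresis, with bidirectional fitting against DMSO.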

[11] = ATG_ISRE_CIS: Attagene CIS-FACTORIAL HepG2 Assay for human Interferon Regulatory Factor 1 (IRF1) binding to an Interferon-Stimulated Response Element (ISRE) (AID 2282948); settings: HepG2 ISRE cis-reporter (Attagene), mRNA transcription readout; actives raise or lower the signal
Summary of the method: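 Cell-based cis-reporter assay; HepG2; 24 h exposure; reporter mRNA by RT-PCR plus capillary electrophoresis fluorescence; activity in either direction scored relative to DMSO.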

[12] = ATG_M_32_CIS: Attagene CIS-FACTORIAL HepG2 Assay for M32 Transcription Factor (Internal Marker) (AID 2282949); settings: HepG2 Attagene cis-factorial M32 reporter, mRNA; actives raise or lower the signal;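 note: background control marker of the multiplexed CIS panel rather than a real target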
Summary of the method: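 Following 24 h chemical exposure of HepG2 cells transiently expressing cis-promoter reporter constructs, reporter transcript levels were determined by RT-PCR with fluorescent labelling and capillary electrophoresis, then fitted bidirectionally against DMSO.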

[13] = ATG_M_06_CIS: Attagene CIS-FACTORIAL HepG2 Assay for M06 Transcription Factor (Internal Marker) (AID 2282950); settings: HepG2 Attagene CIS-FACTORIAL M06 internal marker reporter; actives raise or lower the signal
Summary of the method: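 Terse: HepG2, transient MRTU transfection (FuGene 6), 24 h dosing; total RNA, oligo(dT) RT, PCR, FAM label, HpaI cut, capillary electrophoresis; bidirectional fit vs DMSO baseline; background-control endpoint.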

[14] = molecular target: Hypoxia-inducible factor 1-alpha (Homo sapiens) (UniProt Q16665); assay: ATG_HIF1a_CIS: Attagene CIS-FACTORIAL HepG2 Assay for human Hypoxia Inducible Factor 1 (HIF1A) (AID 2282951); settings: HepG2 Attagene cis-factorial HIF1a reporter transcription; actives raise or lower the signal
Chain of Hypoxia-inducible factor 1-alpha (Homo sapiens) (Q16665 whole entry, looked up): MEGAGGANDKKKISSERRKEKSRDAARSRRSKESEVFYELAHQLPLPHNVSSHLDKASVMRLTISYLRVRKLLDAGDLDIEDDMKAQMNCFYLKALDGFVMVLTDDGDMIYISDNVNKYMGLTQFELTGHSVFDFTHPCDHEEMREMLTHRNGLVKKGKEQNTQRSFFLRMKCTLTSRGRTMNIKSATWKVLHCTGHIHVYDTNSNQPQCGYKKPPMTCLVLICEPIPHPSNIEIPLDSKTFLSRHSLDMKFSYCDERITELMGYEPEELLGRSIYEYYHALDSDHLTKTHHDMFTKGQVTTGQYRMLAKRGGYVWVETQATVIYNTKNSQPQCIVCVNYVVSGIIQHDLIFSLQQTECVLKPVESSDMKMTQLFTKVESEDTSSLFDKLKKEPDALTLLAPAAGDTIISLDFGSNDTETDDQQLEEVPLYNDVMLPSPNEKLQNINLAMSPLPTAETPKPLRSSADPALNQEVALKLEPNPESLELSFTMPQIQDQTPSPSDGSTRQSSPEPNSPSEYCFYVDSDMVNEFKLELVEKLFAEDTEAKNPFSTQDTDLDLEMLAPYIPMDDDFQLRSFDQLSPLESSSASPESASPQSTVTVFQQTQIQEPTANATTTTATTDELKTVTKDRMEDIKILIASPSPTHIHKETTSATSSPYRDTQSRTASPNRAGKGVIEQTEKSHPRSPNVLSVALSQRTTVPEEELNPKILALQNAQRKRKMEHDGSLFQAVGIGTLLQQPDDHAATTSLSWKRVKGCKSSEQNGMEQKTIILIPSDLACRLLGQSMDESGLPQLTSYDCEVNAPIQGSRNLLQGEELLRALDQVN
Summary of the method: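 Dosed 24 h, transfected HepG2 cells yielded total RNA whose reporter transcripts were RT-PCR-amplified and sized by capillary electrophoresis using fluorescent labelling; DMSO defined baseline, with gain and loss of signal both fitted.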

[15] = molecular target: Hepatocyte nuclear factor 6 (Homo sapiens) (UniProt Q9UBC0); assay: ATG_HNF6_CIS: Attagene CIS-FACTORIAL HepG2 Assay for human Hepatocyte Nuclear Factor 6 (HNF6) (AID 2282952); settings: HepG2 Attagene cis-factorial HNF6 reporter transcription; actives raise or lower the signal
Chain of Hepatocyte nuclear factor 6 (Homo sapiens) (Q9UBC0 whole entry, looked up, the tested form may be a part): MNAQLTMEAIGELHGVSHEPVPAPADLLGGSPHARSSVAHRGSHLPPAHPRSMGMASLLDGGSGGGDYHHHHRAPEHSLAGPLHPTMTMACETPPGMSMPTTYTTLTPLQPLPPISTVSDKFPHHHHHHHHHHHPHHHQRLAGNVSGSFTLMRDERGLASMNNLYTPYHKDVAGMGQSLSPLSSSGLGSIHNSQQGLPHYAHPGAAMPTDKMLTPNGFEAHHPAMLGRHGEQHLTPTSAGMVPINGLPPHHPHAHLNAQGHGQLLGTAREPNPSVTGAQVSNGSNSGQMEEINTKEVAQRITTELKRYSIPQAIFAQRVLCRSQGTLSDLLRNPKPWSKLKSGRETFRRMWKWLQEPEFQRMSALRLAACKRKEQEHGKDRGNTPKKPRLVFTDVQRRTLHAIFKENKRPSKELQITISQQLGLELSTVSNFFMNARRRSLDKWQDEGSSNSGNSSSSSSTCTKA
Summary of the method: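 Reporter mRNA induction or loss in HepG2 after 24 h exposure; transient cis-MRTU transfection; fragments quantified by capillary electrophoresis; bidirectional analysis, DMSO as negative control.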

[16] = molecular target: Heat shock factor protein 1 (Homo sapiens) (UniProt Q00613); assay: ATG_HSE_CIS: Attagene CIS-FACTORIAL HepG2 Assay for human Heat Shock Transcription Factor 1 (HSE) (AID 2282953); settings: HepG2 HSE cis-reporter, Attagene RNA transcription; actives raise or lower the signal
Chain of Heat shock factor protein 1 (Homo sapiens) (Q00613 whole entry, looked up, the tested form may be a part): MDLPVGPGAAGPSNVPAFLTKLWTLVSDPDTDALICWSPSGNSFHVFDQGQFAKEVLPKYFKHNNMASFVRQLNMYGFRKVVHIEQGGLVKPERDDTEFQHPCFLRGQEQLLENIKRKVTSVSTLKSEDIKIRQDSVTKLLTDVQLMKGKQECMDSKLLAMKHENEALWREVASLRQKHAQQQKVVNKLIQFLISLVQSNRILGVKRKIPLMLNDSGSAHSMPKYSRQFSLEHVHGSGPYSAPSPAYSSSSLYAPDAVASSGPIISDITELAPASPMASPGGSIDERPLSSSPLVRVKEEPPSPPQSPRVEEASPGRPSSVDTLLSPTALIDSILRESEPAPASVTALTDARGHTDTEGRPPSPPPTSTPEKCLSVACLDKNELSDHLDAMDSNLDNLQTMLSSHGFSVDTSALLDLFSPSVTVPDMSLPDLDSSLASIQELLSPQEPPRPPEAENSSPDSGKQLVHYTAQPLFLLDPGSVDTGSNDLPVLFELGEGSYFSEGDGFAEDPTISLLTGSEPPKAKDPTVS
Summary of the method: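 Read-out: fluorescence of reporter-specific RT-PCR fragments separated by capillary electrophoresis. HepG2 carrying transfected cis-element reporter units; 24 h dosing; activity fitted in both directions relative to DMSO baseline.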

[17] = ATG_MRE_CIS: Attagene CIS-FACTORIAL HepG2 Assay for human Metal Responsive Element (MRE) (AID 2282954); settings: HepG2 MRE cis-reporter transcription, Attagene multiplex; actives raise or lower the signal
Summary of the method: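 HepG2 cells transiently transfected with multiple cis-element reporter units measure endogenous MTF1-driven transcription. After 24 h compound exposure, reporter mRNA is quantified by RT-PCR with 6-FAM labelling, HpaI digestion and capillary electrophoresis; bidirectional fits versus DMSO.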

[18] = ATG_ERE_CIS: Attagene CIS-FACTORIAL HepG2 Assay for Estrogen Response Element (ERE) (AID 2282940); settings: HepG2 ERE cis-reporter, Attagene RNA transcript; actives raise or lower the signal
Summary of the method: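 Readout: reporter mRNA induction by RT-PCR, FAM-labelled primer extension, HpaI digestion and capillary electrophoresis, 24 h after dosing transfected HepG2 cells. Endogenous transcription factors act on cis-element-regulated reporters. Gain or loss fitted against DMSO.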

[19] = ATG_GRE_CIS: Attagene CIS-FACTORIAL HepG2 Assay for human Glucocorticoid Response Elements (GRE) (AID 2282947); settings: HepG2 GRE cis-reporter, Attagene multiplex mRNA; actives raise or lower the signal
Summary of the method: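 HepG2 cells transiently transfected with multiple cis-promoter reporter units measure endogenous TF activity; 24 h compound exposure. Reporter mRNA quantified by RT-PCR, FAM labelling, HpaI digestion and capillary electrophoresis; bidirectional fit vs DMSO baseline.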

Measured: outcome

OCC=Cc1ccccc1
not listed: [18] | [19]
inactive: all other assays above

N#CCCNCCC#N
not listed: [9] | [18] | [19]
inactive: all other assays above

COc1ccccc1NC(=O)CC(C)=O
not listed: [9] | [11] | [17] | [18] | [19]
inactive: all other assays above

CC(CCO)CC(C)(C)C (centres undefined)
not listed: [5]
inactive: all other assays above

CC1=CC[C@@H]2C[C@H]1C2(C)C
not listed: [5] | [19]
inactive: all other assays above

CC1=CCC(=C(C)C)CC1
not listed: [18] | [19]
inactive: all other assays above
